Compound activity (PubChem BioAssay)
An excerpt weighted towards active compounds, which were near 14% of everything screened.
Lassa entry inh: blocks Lassa virus binding to or entry into cells. Lassa virus pseudotype entry inhibition, cell reporter. 1.2% of 300,000 active. Potency, µM (titrated, usually from 37.9 µM), inactives show at the top dose activity change, negative = inhibition, usual class: inhibitors; calls by dose curve; tested in HEK293 cells; further: potency means the concentration at half of the fitted maximal effect; nearly all actives have a fitted effect of over 50% in size
Pf growth 96h: P. falciparum growth inhibition at 96 hour, primary screen for plastid delayed-death inhibitors; P. falciparum luciferase reporter growth, 96 h; Potency, µM (doses to about 28.7 µM), for the others: at the highest dose activity change, negative = inhibition, usual class: inhibitors; 6.9% of 320,000 active; AID 504834; further: potency means the concentration at half of the fitted maximal effect
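96 h incubation, 37 C, 5% CO2, of luciferase-reporter P. falciparum-infected RBCs (2% hematocrit, 0.05% parasitemia final) with test compounds; endpoint luminescence.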
MARV entry inh: Marburg virus entry inhibition; Marburg virus pseudotyped entry inhibition, cell reporter; Potency, µM (series often up to 37.8 µM), for inactives: top-dose activity change, negative = inhibition, most hits filed as inhibitors; 1.8% of 300,000 active; calls by dose curve; tested in HEK293 cells; further: potency means the concentration at half of the fitted maximal effect
HCV inh: blocks hepatitis C virus. AID 651820. 3.4% of 340,000 active. Huh7.5.1 HCVcc-Cre infection, luciferase reporter, 44 h. Potency, µM (top dose mostly 41.8 µM), inactives show at the top dose activity change, negative = inhibition, most hits filed as inhibitors; further: potency means the concentration at half of the fitted maximal effect
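After 44 h co-culture of compound, cells and HCVcc-Cre (~0.5 moi), substrate is added for 15 min at room temperature and luciferase measured over 15 sec. Cells were seeded at 1,000/well and pre-cultured 4 h.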
Pf growth 48h: inhibits P. falciparum growth in the first generation, 48 h | P. falciparum luciferase growth in erythrocytes, 48 h | Potency, µM (top dose mostly 28.7 µM), without a hit: top-dose activity change, negative = inhibition, hits mostly inhibitors | 5.9% of 310,000 active | AID 504832; further: potency means the concentration at half of the fitted maximal effect
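Luminescence readout; reporter = integrated firefly luciferase in P. falciparum. RBC culture at 2% hematocrit, 0.1% parasitemia final, 37 C/5% CO2; decreased signal taken as growth inhibition.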
HCMV inh: human cytomegalovirus inhibition; HFF cells, HCMV-luciferase reporter, 72 h; active compounds read low; activity change, negative = inhibition, % at 57.5 µM; 4.5% of 410,000 active; AID 1259415; in the data active means activity change below about -60%; inconclusive means no clear call, values can overlap the other calls; inactive means above about -39%
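Compounds were evaluated in HFFs infected with an HCMV luciferase reporter virus (MOI 1 PFU/cell). Luciferase in lysates collected 72 h post infection served as the replication measure.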
* hit, by the source's call; ? = inconclusive; . = no result given; ! = not confirmed by another sample; [ ] = remark or other dose. Unless noted, the call rests on the fitted dose curve; in most records, active means well fitted inhibition curve with a large enough effect; inconclusive means small, poorly fitted or top-dose-only effect, or another doubt; inactive means no such curve, though single readings can be large or run the other way. On the % scale 0 is the no-effect control and ±100 the full control effect.

SMILES	Lassa entry inh	Pf growth 96h	MARV entry inh	HCV inh	Pf growth 48h	HCMV inh
CC1CCCC(C)N1C(=O)Cn1c(SCC(=O)NCc2ccc3c(c2)OCO3)nc2ccccc21 (stereo not drawn)	-2%	-18%	-4%	4%	6.6µM*	-68*
Cc1nn(-c2ccccc2)c(C)c1/C=N/n1c(-c2ccncc2)n[nH]c1=S	?	-8%	?	5%	?	-74*
CCCCNC(=O)C[C@@H]1C[C@@]2(C(=O)OC)CCCCC=C2N(CCC2=CCCCC2)C1=O	.	.	.	.	.	6
CCc1ccc2oc(C(=O)Nc3cccnc3)c(C)c2c1	.	168%	.	?	174%	.
O=C(c1nc(-c2ccc(Cl)cc2)n2c1CCCCC2)N1CCN(c2ccccc2F)CC1	-12%[46.1 µM]	.	.	.	.	10
O=C1N=C(N2CCCC2)S/C1=C\c1ccccc1	-4%	?	?	7%	15µM*	-11
CC(C)=NO[C@@H](C)CN1CCCc2nc(C)c(C)cc21	.	.	-14%[14.2 µM]	.	.	.
CC(=O)c1c(C)[nH]c(C(=O)OCC(=O)NCCc2ccc(F)cc2)c1C	6%	?	-21%	?	?	12
CC[C@@]12CCCN3CCc4c(n(c5ccccc45)C(=O)C1)[C@H]32	.	6.4µM*	.	.	?	.
CC/C(=N\NC(=O)c1cccnc1)c1ccc2c(c1)OCCO2	1%	0.93µM*	2%[46.1 µM]	?	-11%	-15
O=[N+]([O-])c1c(Nc2ccc(O)cc2)cc(Cl)c2nonc12	.	-24%	.	7.1µM*	.	-100*
CC1CCc2c(sc(NC(=O)C3c4ccccc4Oc4ccccc43)c2C(N)=O)C1 (stereo not drawn)	-25%	6.6µM*	5%	-19%	?	-11
O=[N+]([O-])c1ccc(COc2ccc(-c3[nH]ncc3-c3ccc(Cl)cc3)c(O)c2)cc1	?	?	?	?	2.3µM*	-7
CCN1CCC(N(Cc2ccc3c(c2)OCO3)C(=O)Nc2cc(F)ccc2F)CC1	-18%[46.1 µM]	.	.	.	.	-19
COc1cccc(/C=C(/C(=O)OCC(N)=O)c2ccccc2)c1	.	13%	-9%[46.1 µM]	-5%	-1%	-18
c1ccc(Nc2cccc(Nc3ccccc3)n2)cc1	36%	-55%	1%[46.1 µM]	7.1µM*	.	-24
CCN1C(=O)[C@H]2[C@@H](c3ccc(OC)cc3)N[C@]3(CCCN(Cc4ccc(C(F)(F)F)cc4)C3=O)[C@H]2C1=O	.	.	.	.	.	10
CCCCCCSc1ccc(-c2nc3cc(C)ccn3c2NC2CCCCC2)cc1	.	.	.	6%	.	39
Cc1cc(C(F)(F)F)n2nc(-c3ccc(Br)cc3)cc2n1	3%[46.1 µM]	.	4%[46.1 µM]	.	.	21
Nc1nc(Nc2ccccc2)nc2ccccc12	?	?	?	7%	3.3µM*	229
Cc1cc(N=Cc2c(O)n(-c3ccc4c(c3)OCO4)c(=O)c3ccccc23)ccn1	?	0%	?	-23%	-10%	-92*
COc1cc2ccccc2cc1C(=O)Nc1cc(C)ccn1	-4%[46.1 µM]	14%	?	13µM*	70%	85
CCN(CC)c1nn2c(=O)c(C(=O)NCc3ccccc3Br)cnc2s1	?	.	.	.	.	11
CNC1CCCN(c2c(F)cc3c(=O)c(C(=O)O)cn(C4CC4)c3c2OC)C1 (stereo not drawn)	.	4.3µM*	.	.	4.8µM*	.
O=C(c1ccc(Cl)cc1)N1CCN(c2ccc([N+](=O)[O-])c(NCc3cccnc3)c2)CC1	?	.	?	?	.	-15
SMILES	Lassa entry inh	Pf growth 96h	MARV entry inh	HCV inh	Pf growth 48h	HCMV inh
O=C(O)c1cc(=O)c2c3nc4ccccc4oc-3cc(=O)c2[nH]1	.	7%	.	.	?	.
CC(CCN1CCCc2nc(C)c(C)cc21)=NO[C@H](C)CN1CCCc2nc(C)c(C)cc21	.	.	-41%[14.2 µM]	.	.	.
Cc1cccc(N2CCN(c3ncnc4c3nc3n4CCCCC3)CC2C)c1 (stereo not drawn)	?	.	.	.	.	-98*
COc1ccccc1CN1C[C@@H]2C[C@@H](C3=Cc4cc(Cl)ccc4OC3)N3CCC[C@@]23C1=O	.	13µM*	.	11µM*	?	-18
O=C(CC[C@H]1O[C@@H](n2cnc3c(NC(=O)c4ccccc4)ncnc32)[C@H](O)[C@@H]1O)NCC1CCCCC1	.	.	.	.	.	-12
CCC(=O)c1ccc(OCC(=O)Nc2cc(S(=O)(=O)N3CCCCC3)ccc2OC)cc1	.	?	.	11µM*	?	-5
CC(NCC(=O)Nc1ccccc1C(=O)NC1CC1)c1ccco1 (stereo not drawn)	2%	7%	16%[46.1 µM]	8%	1.7µM*	-18
Nc1nnc(SCC(=O)OCC(=O)NC23CC4CC(CC(C4)C2)C3)s1	0%	-2%	?	-24%	13µM*	?
COc1ccc([C@H]2CC(=O)C=C(c3ccc(C)c(F)c3)C2)cc1	.	35%	.	?	17%	-4
CCOC(=O)c1nc(Nc2cc(Cl)ccc2OC)c2ccccc2n1	.	0%	.	13µM*	4%	-70*
Cc1c(F)cccc1NC(=O)C1CCCN1S(=O)(=O)c1ccc(F)cc1 (stereo not drawn)	11%[46.1 µM]	.	-5%[46.1 µM]	.	.	-10
CCc1nnc2c3ccccc3nc(Nc3ccc(F)c(Cl)c3)n12	0%[46.1 µM]	.	3%[46.1 µM]	.	.	0
CCOC(=O)[C@@H]1[C@H]2COc3cc(OC)ccc3[C@@H]2N2C(=O)N(c3ccc(OC)cc3)C(=O)[C@]12C	.	28%	.	5%	19%	-15
O=C1c2oc3ccc(Cl)cc3c(=O)c2C(c2ccco2)N1CCN1CCOCC1 (stereo not drawn)	.	?	.	-10%	8.3µM*	98
COCCCN(Cc1cc(OC)c(OC)c(OC)c1)C(=S)Nc1cccc(Cl)c1	.	.	.	.	.	-28
CN(C)c1cccc(C(=O)N2CCCC(CCC(=O)NCc3ccccc3F)C2)c1 (stereo not drawn)	-21%[46.1 µM]	?	-25%[46.1 µM]	?	3.3µM*	-26
CC(C)c1ccc(N2C(=O)NC(=O)/C(=C/C=C/c3ccco3)C2=O)cc1	?	79%	?	?	15%	-101*
Cc1[nH]c2c(C)cccc2c1CCNC(=O)c1ccc2c(c1[N+](=O)[O-])C(=O)c1ccccc1C2=O	?	?	?	?	12µM*	?
O=S(=O)(c1cccc(S(=O)(=O)N2CCC(Cc3ccccc3)CC2)c1)N1CCOCC1	-9%	?	?	-15%	-28%	-9
COc1cc(C(=O)NCCc2c[nH]c3ccccc23)ccc1OCc1c(C)noc1C	7.9µM*	?	-26%[46.1 µM]	-28%	?	48
